Cycloheximide cs – counter-screen for Shiga toxin inhibitors: cycloheximide protein synthesis inhibition; max response, %; cell reporter, cycloheximide protein synthesis inhibition counterscreen; actives 12% (n = 300,000); in the data active = max response mostly above about 13%, no sharp cut-off; inactive = mostly below about 14%; also: read at 38.3 µM for the half of the compounds with a filed dose; 0% is about no effect
NS1 function inh – blocks influenza NS1 protein function | Potency, µM (top dose mostly 46.1 µM), without a hit: at the highest dose activity, positive = more growth | actives 0.4% (n = 270,000); calls by dose curve; also: potency is read from the fitted curve at half-maximal effect; actives are rising curves; nearly all actives have a fitted effect of over 50% in size
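S. cerevisiae expressing influenza A NS1, grown in glucose, washed, then diluted 1:100 into pH 6.0 -URA galactose medium with 23 nl compound. Growth recovery read as OD600; NS1-free strain serves as control.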
Pf growth 96h – inhibits malaria parasite growth, 96 h; P. falciparum luciferase reporter growth, 96 h; Potency, µM (top dose mostly 28.7 µM), for inactives: at the top dose activity change, negative = inhibition, most hits filed as inhibitors; actives 6.9% (n = 320,000); also: potency is read from the fitted curve at half-maximal effect; % is scaled to controls: 0 for no effect and ±100 for the full control effect
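Luminescence readout: decreased luciferase signal marks inhibited growth of reporter-expressing P. falciparum in infected red cells (2% hematocrit, 0.05% parasitemia final), exposed to compound two generations (96 h, 37 C, 5% CO2).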
Shiga toxin inh – Shiga toxin inhibition | Vero cells, Shiga toxin protein synthesis inhibition reporter | inhibition, % at 38.7 µM | actives 9.2% (n = 290,000) | AID 2315; in the data active = inhibition mostly above about 28%, no sharp cut-off; inactive = mostly below about 43%; also: 0% is about no effect
Pf growth 48h – P. falciparum growth inhibition at 48 hours (one generation); Potency, µM (top dose mostly 28.7 µM), inactives show at the highest dose activity change, negative = inhibition, actives largely listed as inhibitors; P. falciparum luciferase growth in erythrocytes, 48 h; actives 5.9% (n = 310,000); also: potency is read from the fitted curve at half-maximal effect; % is scaled to controls: 0 for no effect and ±100 for the full control effect
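Here the parasites carry a stable luciferase gene and grow inside erythrocytes in Albumax-based RPMI medium with compound for one erythrocytic cycle. Activity is scored as loss of luminescent signal.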
An asterisk follows results filed as active; [ ] = dose if it differs, or a comment. Hits are enriched below; roughly 21% of the tested compounds scored in any of these assays. Unless noted, calls follow the shape of the dose curve; as a rule, active = well fitted inhibition curve with a large enough effect; inconclusive = small, poorly fitted or top-dose-only effect, or another doubt; inactive = no such curve, though single readings can be large or run the other way.

What do the screens show for `O=C(Cn1ccccc1=O)NCc1ccc(F)cc1`?
Cycloheximide cs: -2; NS1 function inh: 11%; Pf growth 96h: 18%; Shiga toxin inh: 29; Pf growth 48h: 8%

Results for CCc1ccc(NC(=O)CNS(=O)(=O)c2c(C)noc2C)cc1 ?
Cycloheximide cs: 7; NS1 function inh: -7%; Pf growth 96h: inconclusive; Shiga toxin inh: -5; Pf growth 48h: 10%

Results for CC(=O)c1cc(NC(=O)c2ccc(C)cc2)c(=O)oc1/C=C/N(C)C ?
Cycloheximide cs: 48*; NS1 function inh: 2%; Pf growth 96h: 64%; Shiga toxin inh: 52*; Pf growth 48h: 70%

Results for COc1ccccc1C(=O)NCC(=O)N/N=C(\C)Cc1ccccc1 ?
Cycloheximide cs: -3; NS1 function inh: -1%; Pf growth 96h: 55%; Shiga toxin inh: -1; Pf growth 48h: 4%

What do the screens show for `NCCc1nnc(SCc2ccccc2F)o1`?
Cycloheximide cs: -4; NS1 function inh: 9%; Pf growth 96h: 3%; Shiga toxin inh: -5; Pf growth 48h: 0%

What do the screens show for `CC(/C=N/NC(=O)c1cccc(F)c1)=C\c1ccccc1`?
Cycloheximide cs: 51*; NS1 function inh: -3%; Pf growth 96h: -3%; Shiga toxin inh: 104*; Pf growth 48h: inconclusive

How did CN(NC(=O)Nc1ccccc1)c1cnn(C)c(=O)c1Cl do in these assays?
Cycloheximide cs: 0; NS1 function inh: 1%; Pf growth 96h: 16%; Shiga toxin inh: -4; Pf growth 48h: 21%

How did Cc1ccc2cc(NC(=O)c3ccc(C(C)(C)C)cc3)ccc2n1 do in these assays?
Cycloheximide cs: -3; NS1 function inh: -6%; Pf growth 96h: 5%; Shiga toxin inh: 25; Pf growth 48h: -1%[0.00184 µM]

What do the screens show for `Cc1ccc(NC(=O)NCCN2CCN(c3ccccc3)CC2)cc1Cl`?
Cycloheximide cs: -2; NS1 function inh: -3%; Pf growth 96h: 40%; Shiga toxin inh: 0; Pf growth 48h: -3%

What do the screens show for `COC(=O)c1cnn(-c2cc(Oc3ccccc3)ncn2)c1N`?
Cycloheximide cs: 23*; NS1 function inh: -1%; Pf growth 96h: 66%; Shiga toxin inh: 27; Pf growth 48h: 14%

What do the screens show for `CCOC(=O)c1[nH]c2ccccc2c1NC(=O)CC`?
Cycloheximide cs: -5; NS1 function inh: -4%; Pf growth 96h: 3%; Shiga toxin inh: -9

How did Cc1ccccc1Oc1ccc(Oc2ccccc2C)nn1 do in these assays?
Cycloheximide cs: 31*; NS1 function inh: -7%; Pf growth 96h: -25%; Shiga toxin inh: 116*; Pf growth 48h: inconclusive

What do the screens show for `C=CCNC(=O)c1ccc2c3n(nc2c1)-c1ccccc1CO3`?
Cycloheximide cs: 27*; NS1 function inh: -61%; Pf growth 96h: 242%; Shiga toxin inh: 46*; Pf growth 48h: 194%

What do the screens show for `O=C(NCc1ccccc1)c1cccc(COc2ccc3c(c2)CCC3)c1`?
Cycloheximide cs: 104*; NS1 function inh: -11%; Pf growth 96h: -1%; Shiga toxin inh: 120*; Pf growth 48h: 278%

Results for Cc1ccc(C(=O)NCCC2=CCCCC2)cc1S(=O)(=O)N1CCCCC1 ?
Pf growth 96h: 4.7µM*; Pf growth 48h: 12µM*

How did COCCCNC(=O)C(=O)NCCCOC(C)C do in these assays?
Cycloheximide cs: -2; NS1 function inh: 4%; Pf growth 96h: 12µM*; Shiga toxin inh: 17; Pf growth 48h: 3%

What do the screens show for `O=C(CCN1C(=O)/C(=C/c2ccccc2)SC1=S)Nc1ccccn1`?
Cycloheximide cs: -3; NS1 function inh: 7%; Pf growth 96h: 11%; Shiga toxin inh: -6; Pf growth 48h: 32%

What do the screens show for `CCOc1cc(C2Nc3ccccc3C(=O)N2c2ccccc2)c(Br)cc1OCC(=O)O` (centres undefined)?
Cycloheximide cs: -3; NS1 function inh: 24%; Pf growth 96h: -29%; Shiga toxin inh: 19; Pf growth 48h: 0%

How did N=c1c(C(=O)NC2CCCC2)cc2c(=O)n3ccccc3nc2n1CC1CCCO1 (centres undefined) do in these assays?
Cycloheximide cs: -5; NS1 function inh: 0%; Pf growth 96h: inconclusive; Shiga toxin inh: -11; Pf growth 48h: 13µM*

Results for Cc1cc(C)nc(SCC(=O)N2CCOCC2)n1 ?
Cycloheximide cs: -1; NS1 function inh: 4%; Pf growth 96h: -11%; Shiga toxin inh: -10

How did Cc1c(C(=O)NCCn2ccc3ccccc32)cccc1[N+](=O)[O-] do in these assays?
Cycloheximide cs: 4; Pf growth 96h: inconclusive; Shiga toxin inh: -4; Pf growth 48h: inconclusive

Results for COc1ccc(NC2CCCN(C(=O)c3ccc(C(C)=O)s3)C2)cc1 (centres undefined) ?
Cycloheximide cs: -1; NS1 function inh: -3%; Pf growth 96h: 16%; Shiga toxin inh: 0; Pf growth 48h: 6%

Results for CC(C)CNC(=S)N1CCC(Cc2ccccc2)CC1 ?
Cycloheximide cs: -1; NS1 function inh: -84%; Pf growth 96h: 15µM*; Shiga toxin inh: 2; Pf growth 48h: inconclusive
